The conditions of test [1]: Ebola virus entry assay, green fluorescence channel.
The conditions of test [2]: Ebola virus entry assay, blue channel fluorescence.
The conditions of test [3]: Ebola virus entry assay, ratio channel.
The conditions of test [4]: Ebola virus entry assay, green channel fluorescence.
For test [5] the following is noted: Ebola virus entry assay, reporter ratio channel; Channel type: primary.
The conditions of test [6]: Ebola virus entry assay, blue channel (ratio component).

Values without a mark were called inactive. For part of these data: Entries with a potency or affinity are not part of this list. The source made the active and inactive calls. The rule behind the calls is not given here.
Throughout, for efficacy: 0% is about no effect.

As to `COc1ccccc1OC(=O)Oc1ccccc1OC`, the efficacy in test [1] was -25.8%. Moreover, the outcome in test [2], in test [3], in test [4], in test [5] and in test [6] was inactive.
With `Nc1nc(=O)n([C@@H]2O[C@H](CO)[C@@H](O)[C@@H]2F)cc1I`, the efficacy in test [1] is -12.8%. For the same compound, the call in test [2], in test [3], in test [4], in test [5] and in test [6] was inactive.
Turning to `O=c1[nH]c2cc(Cl)ccc2n1C1CCNCC1`, in test [1], the efficacy is 11.1%. Further, the compound was classed as inactive in test [2], in test [3], in test [4], in test [5] and in test [6].
Turning to `C#C[C@]1(O)CC[C@H]2[C@@H]3CCC4=CC(=O)CC[C@@H]4[C@H]3CC[C@@]21C`, the efficacy in test [1] was -11.7%. Besides, the outcome in test [2], in test [3], in test [4], in test [5] and in test [6] was inactive.
For `Cc1c(Cl)cccc1Nc1ccccc1C(=O)O`, the efficacy in test [1] was 13.8%. In addition, the compound was called inactive in test [2], in test [3], in test [4], in test [5] and in test [6].
For the compound `COc1cc(C(=S)N2CCOCC2)ccc1O`, the efficacy in test [1] is -16.3%. In addition, the result in test [2], in test [3], in test [4], in test [5] and in test [6] was inactive.
Take `CC1(C)CCC(C)(C)c2cc(NC(=O)c3ccc(C(=O)O)cc3)ccc21`: in test [1], the efficacy is 21.8%. For the same compound, the compound was classed as inactive in test [2], in test [3], in test [4], in test [5] and in test [6].
As for `CCCCN(CCN(CCCC)C(=O)N1CCOCC1)C(=O)N1CCOCC1`, the efficacy in test [1] was 15.6%. The result in test [2], in test [3], in test [4], in test [5] and in test [6] was inactive.
As to `CCn1cc(C(=O)O)c(=O)c2cc(F)c(N3CCNCC3)nc21`, the efficacy in test [1] is -17.3%. In addition, the compound was called inactive in test [2], in test [3], in test [4], in test [5] and in test [6].
For the compound `O=C(O)c1cccc(-c2noc(-c3ccccc3F)n2)c1`, in test [1], the efficacy was 13.1%. For the same compound, the outcome in test [2], in test [3], in test [4], in test [5] and in test [6] was inactive.
Consider `C(=C\c1ccccc1)/CN1CCN(C(c2ccccc2)c2ccccc2)CC1`, for which the efficacy in test [1] is 12.5%. The result in test [2], in test [3], in test [4], in test [5] and in test [6] was inactive.
In the case of `O=S(=O)(c1cccc2cnccc12)N1CCCNCC1`, in test [1], the efficacy was -11.7%. Further, the compound was called inactive in test [2], in test [3], in test [4], in test [5] and in test [6].
For `O=C(O)c1cn(C2CC2)c2cc(Cl)c(F)cc2c1=O`, in test [1], the efficacy was 14.4%. Besides, the compound was called inactive in test [2], in test [3], in test [4], in test [5] and in test [6].
In the case of `Nc1ccncc1N`, the efficacy in test [1] is -16.5%. Further, the outcome in test [2], in test [3], in test [4], in test [5] and in test [6] was inactive.
Regarding `Cn1c(=O)c2c(ncn2C)n(C)c1=O`, the efficacy in test [1] is -24.5%. Also, the call in test [2], in test [3], in test [4], in test [5] and in test [6] was inactive.
Consider `COC(=O)C1=C(C)NC(COC(N)=O)=C(C(=O)OC(C)C)C1c1cccc(Cl)c1Cl` (stereo not drawn), for which the efficacy in test [1] is 27.1%. Further, the outcome in test [2], in test [4] and in test [6] was inactive. The AC50 in test [3] and in test [5] was 22.4 µM (active) each time.
Take `CC(C)(C)NCC(O)COc1cccc2c1CCC(=O)N2` (stereo not drawn): in test [1], the efficacy is -22.9%. Further, the call in test [2], in test [3], in test [4], in test [5] and in test [6] was inactive.
Regarding `COc1cc(O)c(C(=O)c2ccccc2)cc1S(=O)(=O)O`, the efficacy in test [1] is 11.7%. Also, the compound was called inactive in test [2], in test [3], in test [4], in test [5] and in test [6].
For `O=C(CCCCl)c1ccc(F)cc1`, in test [1], the efficacy was 36.2%. Further, the result in test [2], in test [3], in test [4], in test [5] and in test [6] was inactive.
On to `O=S(=O)(O)NC1CCCCC1`, for which the efficacy in test [1] is 14.2%. Besides, the compound was classed as inactive in test [2], in test [3], in test [4], in test [5] and in test [6].
As to `ClCCCN1CCN(c2cccc(Cl)c2)CC1`, in test [1], the efficacy is 26.2%. In addition, the compound was classed as inactive in test [2], in test [3], in test [4], in test [5] and in test [6].
Turning to `C=CCCCCCCCCC(=O)O`, in test [1], the efficacy was -13.8%. Further, the call in test [2], in test [3], in test [4], in test [5] and in test [6] was inactive.
With `NC(=O)C1(N2CCCCC2)CCN(CCCC(=O)c2ccc(F)cc2)CC1`, the efficacy in test [1] was 25.9%. Also, the outcome in test [2], in test [3], in test [4], in test [5] and in test [6] was inactive.
As for `CCCCC(=O)O[C@]1(C(=O)CO)[C@@H](C)C[C@H]2[C@@H]3CCC4=CC(=O)C=C[C@]4(C)[C@@]3(F)[C@@H](O)C[C@@]21C`, the efficacy in test [1] was 22.2%. Also, the compound was called inactive in test [2], in test [3], in test [4], in test [5] and in test [6].
As for `CC(C)[C@@H]1CC[C@@H](C)CC1=O`, the efficacy in test [1] was -22.8%. Further, the outcome in test [2], in test [3], in test [4], in test [5] and in test [6] was inactive.
For the compound `O=C(O)c1ccccc1Nc1cc(Cl)ccc1C(=O)O`, in test [1], the efficacy is -12.4%. The compound was called inactive in test [2], in test [3], in test [4], in test [5] and in test [6].
Regarding `CC1CC(OC(=O)C(O)c2ccccc2)CC(C)(C)N1C` (stereo not drawn), the efficacy in test [1] was 9.62%. The outcome in test [2], in test [3], in test [4], in test [5] and in test [6] was inactive.
Consider `CO/N=C(\C(=O)O)c1csc(NC(=O)CCl)n1`, for which, in test [1], the efficacy is 7.58%. Besides, the compound was called inactive in test [2], in test [3], in test [4], in test [5] and in test [6].

The values above are taken from PubChem BioAssay (NCATS).
